Screen size: about 5,900 compounds; about 140 (2.4%) were called active. Shown is part of a subset that was picked to be rich in actives. Unmarked numbers belong to inactive results. Cut-off read from the data, not from the text of the source: active = binding response below about 16% or above about 210%; inactive = in between.
What follows are compounds tested against Mitogen-activated protein kinase kinase kinase 2 (Homo sapiens) (UniProt Q9Y2U5) (assay: modulators of MEK5 binding to wildtype MEKK2, confirmation, biochemical, single concentration, multiplex bead flow cytometry (AID 1892)). Conditions: Alexa488-MEK5 binding to MEKK2 WT, at 10 µM, actives lie on both sides.
With Cc1noc(C)c1S(=O)(=O)N(C)Cc1ccccc1 the binding response (% of control) was 105%. Work on COc1ccc(CCn2c(NN=C3CCCC3)nc3c2c(=O)[nH]c(=O)n3C)cc1 yielded a binding response (% of control) of 102%. Compound CN1CCN(/N=C/c2ccc(C#N)cc2)CC1 has a binding response (% of control) of 92%. For O=C(CCCO)N/N=C/c1cc(Br)ccc1O, the binding response (% of control) was 106%. For O=C(/C=C/Nc1ccccc1)c1cnc(-c2ccccc2)s1, the binding response (% of control) was 107%. With Cc1ccc(NC(=S)N(CCCN2CCCC2)Cc2cccn2Cc2ccc(Cl)cc2)cc1 the binding response (% of control) was 160%. In the case of O=C(CSc1ccc(-c2ccc(F)cc2)nn1)Nc1ccc2c(c1)OCCO2, the binding response (% of control) is reported as 105%. In the case of Cc1cccc(CSc2nnc(C)c(=O)n2N)c1, the binding response (% of control) is reported as 100%. Work on O=C(CN1CCN(C(=O)c2ccco2)CC1)Nc1ccc(Cl)c(C(F)(F)F)c1 yielded a binding response (% of control) of 112%. With CC(=O)N1CCN(S(=O)(=O)c2ccc(C)c([N+](=O)[O-])c2)C1C(C)C (stereo not drawn) the binding response (% of control) was 97%. Cc1ccc(N(CCC(=O)O)S(=O)(=O)c2cccc(C(F)(F)F)c2)cc1 gave a binding response (% of control) of 102%. COc1ccccc1N=C(C)C1=C(O)COC1=O showed a binding response (% of control) of 106%. Work on Cc1ccc(C(=O)N/C(=C/c2ccco2)C(=O)NCCc2c[nH]c3ccccc23)cc1C yielded a binding response (% of control) of 101%. With COc1ccccc1N1CCN(CCCCOc2ccc(F)cc2)CC1 the binding response (% of control) was 109%. O=C(NCCCN1CCN(c2ccc(F)cc2)CC1)Nc1ccc([N+](=O)[O-])cc1 was tested, and the binding response (% of control) was 129%. For Cc1ccc(Nc2nc(CSc3nnc(-c4ccncc4)n3-c3ccccc3C)cs2)cc1, the binding response (% of control) was 101%. With O=C(CN1C(=O)c2cccnc2Oc2ccc(Cl)cc21)Nc1ccc(F)cc1 the binding response (% of control) was 99%. In the case of CCCCCCCCCCOC(=O)Cn1c(COc2ccc(C)cc2)[n+](C)c2ccccc21, the binding response (% of control) is reported as 217% (active). COc1cccc(CNCCc2c[nH]c3ccccc23)c1OCc1ccccc1F was tested, and the binding response (% of control) was 131%. With O=C(Cc1cccs1)N/N=C/c1ccc(OCc2ccccc2)cc1 the binding response (% of control) was 101%. For Cc1ccccc1-c1ccc(Nc2ccc(C(=O)N3CCOCC3)cc2)nn1, the binding response (% of control) was 103%. O=c1[nH]c(=S)[nH]c2[nH]c(=S)[nH]c12 showed a binding response (% of control) of 101%. In the case of Cc1onc(-c2ccccc2Cl)c1C(=O)OCC(=O)c1ccccc1, the binding response (% of control) is reported as 94%. In the case of COc1ccccc1NC(=S)N1CCN(c2ccc(F)cc2)CC1, the binding response (% of control) is reported as 100%. In the case of COc1cccc(Nc2ncccc2C(=O)O)c1, the binding response (% of control) is reported as 97%. For COc1cccc(OCC(=O)NNC(=O)c2cnccn2)c1, the binding response (% of control) was 98%. Cn1c(SCc2nc3ccccc3s2)nnc1-c1ccc2c(c1)OCO2 showed a binding response (% of control) of 102%. With COc1cc(/C=C2\SC(=S)N(Nc3ncc(C(F)(F)F)cc3Cl)C2=O)cc(OC)c1OC the binding response (% of control) was 74%. CCCCn1c(SCC(=O)NCCc2ccc(OC)c(OC)c2)nc2c1c(=O)n(C)c(=O)n2C was tested, and the binding response (% of control) was 103%. Work on O=C(O)C1CCN(c2ccc([N+](=O)[O-])cc2[N+](=O)[O-])CC1 yielded a binding response (% of control) of 103%. For CCOC(=O)/C(C#N)=C/c1ccc(OCC(=O)Nc2ccccc2)c(OC)c1, the binding response (% of control) was 103%. CC(C)CC(=O)NC(=S)NCc1ccccc1 gave a binding response (% of control) of 98%. With Cc1nc2cc(S(=O)(=O)C(F)(F)F)ccc2s1 the binding response (% of control) was 106%. Work on C#CCOCCOCCOCCNc1nc(N2CCN(C(=O)[C@H](CCCCN)n3cc([C@@H](N)C(C)CC)nn3)CC2)nc(N2CCN(C(=O)[C@H](Cc3ccc(O)cc3)n3cc([C@@H](N)C(C)CC)nn3)CC2)n1 (stereo partly drawn) yielded a binding response (% of control) of 183%. In the case of O=C(O)c1cc(Cl)c(Cl)cc1C(=O)Nc1cccc2ncccc12, the binding response (% of control) is reported as 99%. In the case of O=C(O)CC(Cc1ccccc1)C(=O)Nc1ccc([N+](=O)[O-])cc1 (stereo not drawn), the binding response (% of control) is reported as 96%. CC(C)C(=O)N1c2ccccc2NC2=C(C(=O)CCC2)C1c1ccc(N(C)C)cc1 (stereo not drawn) was tested, and the binding response (% of control) was 116%. Compound N=C1/C(=C/c2cccn2-c2cccc([N+](=O)[O-])c2)C(=O)N=C2SC=CN12 has a binding response (% of control) of 99%. Work on CCN(CC)CCCNC(=O)c1ccc2c(=O)n(Cc3ccc4c(c3)OCO4)c(=S)[nH]c2c1 yielded a binding response (% of control) of 128%. For O=C(c1ccc(Br)o1)N(c1ccccn1)C1CCCCC1, the binding response (% of control) was 101%. CCCCN1C(=O)/C(=C(/C#N)C(N)=O)c2ccccc21 showed a binding response (% of control) of 102%. In the case of O=C(NC1CCN(Cc2ccccc2)CC1)c1cc(Br)c(Br)[nH]1, the binding response (% of control) is reported as 128%. In the case of CSCC[C@H](NC(=O)CCCn1nnc2ccccc2c1=O)C(=O)O, the binding response (% of control) is reported as 105%. Compound CCOc1ccc(S(=O)(=O)NCCCn2ccnc2)cc1NC(C)=O has a binding response (% of control) of 100%. With COc1cc(C)nc(N2CCCC(C(=O)NCC(C)C)C2)n1 (stereo not drawn) the binding response (% of control) was 97%. For N#C/C(=C\C1=C(N2CCOCC2)C(=C\c2ccccc2)/CC1)C(=O)Nc1ccccc1F, the binding response (% of control) was 10% [inhibitor] (active). Compound COC(=O)C1=NN(c2ccccc2)C2C(=O)N(c3ccccc3OC)C(=O)C12 (stereo not drawn) has a binding response (% of control) of 97%. Work on O=C(NCC1CCCCC1)c1cc(S(=O)(=O)N2CCCCC2)ccc1N1CCOCC1 yielded a binding response (% of control) of 87%. O=C(Nc1ccn(Cc2ccccc2)n1)c1cccc(F)c1 gave a binding response (% of control) of 105%. Work on Cc1ccccc1CCN(CC(=O)NC1CCCCC1)C(=O)c1csnn1 yielded a binding response (% of control) of 96%. For CCN1CCN(CCNC(=O)c2ccc(/C=C3/Sc4ccccc4N(Cc4cccc(C)c4)C3=O)cc2)CC1, the binding response (% of control) was 236% (active). COc1ccc(CCNC(=O)CSc2nnc3ccc(-c4ccncc4)nn23)cc1 gave a binding response (% of control) of 102%. With Cc1cccc(/C=N/NC(=O)CNc2cccc3ccccc23)n1 the binding response (% of control) was 103%. In the case of COc1ccccc1OCCNCC(O)COc1cccc2[nH]c3ccccc3c12 (stereo not drawn), the binding response (% of control) is reported as 159%. Work on Cc1cc(Cl)ccc1OCc1nc(-c2ccncc2)no1 yielded a binding response (% of control) of 80%. For O=C(c1cnn(-c2ccc(Cl)cc2)c1)c1ccccc1O, the binding response (% of control) was 112%. With CCN(CC)CCOc1ccc2c(c1)C(=NNC(=O)c1ccccn1)c1cc(OCCN(CC)CC)ccc1-2 the binding response (% of control) was 210% (active). COc1ccc(CC(=O)N2N=C(C)CC2(O)C(F)(F)F)cc1 (stereo not drawn) showed a binding response (% of control) of 96%.

Source: PubChem BioAssay AID1892 (NMMLSC, 2009)
